From PubChem BioAssay (EPA / NIEHS) come the findings set out here.

Structures are written as SMILES. Calls of active or inactive are those of the source. Rule for the calls, unless noted: active = hit-call score of the fitted dose curve at least 0.9, where 1 is the maximum; inactive = score below 0.9.

Read-out in test [1]: Protein phosphatase 2A (PPP2R4), PTPA (gene 5524)
Description: LTEA_HepaRG_PPP2R4: Life Technologies and Expression Analysis (LTEA) Assay for Protein phosphatase 2A (PPP2R4) using HepaRG (AID 2283522). The conditions noted are these: mRNA level, 48 h; actives raise or lower the signal. The essentials:
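Cells were plated, cultured 48 h, switched to serum-free induction medium, then dosed for 48 h (8 points, max 100 uM, 0.5% DMSO). RNA was isolated and PPP2R4 expression measured by TaqMan qRT-PCR.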

Read-out in test [2]: solute carrier (SLC22A1), SLC22A1 (gene 6580)
Description: LTEA_HepaRG_SLC22A1: Life Technologies and Expression Analysis (LTEA) Assay for solute carrier (SLC22A1) using HepaRG (AID 2283524). The conditions noted are these: mRNA level, 48 h; actives raise or lower the signal. The essentials:
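qRT-PCR readout (TaqMan, Fluidigm arrays) of SLC22A1 transcript, normalized to three housekeeping genes; bidirectional curve fit relative to 0.5% DMSO vehicle. Differentiated human HepaRG cells, 48 h chemical exposure, top concentration 100 uM, half-log steps, eight points.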

Read-out in test [3]: Pyruvate Dehydrogenase Kinase 4 (PDK4), PDK4 (gene 5166)
The test is described as follows: LTEA_HepaRG_PDK4: Life Technologies and Expression Analysis (LTEA) Assay for Pyruvate Dehydrogenase Kinase 4 (PDK4) using HepaRG (AID 2283525). To be noted: mRNA level, 48 h; actives raise or lower the signal. The essentials: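 HepaRG (human liver line), 48 h chemical exposure, 8-pt half-log CRC top 100 uM, 0.5% DMSO vehicle, duplicates. Readout: TaqMan qRT-PCR of PDK4 mRNA, housekeeping-normalized; gain/loss fit relative to DMSO baseline.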

Read-out in test [4]: NAD(P)H dehydrogenase [quinone] 1 (NQO1), NQO1 (gene 1728)
The test is described as follows: LTEA_HepaRG_NQO1: Life Technologies and Expression Analysis (LTEA) Assay for NAD(P)H dehydrogenase [quinone] 1 (NQO1) using HepaRG (AID 2283526). To be noted: mRNA level, 48 h; actives raise or lower the signal. The essentials: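 Transcript induction or suppression is quantified by qRT-PCR in human HepaRG liver cells dosed for 48 hours. Eight half-log concentrations topping at 100 uM are used, with 0.5% DMSO as vehicle and baseline.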

Read-out in test [5]: Nuclear factor erythroid 2-related factor 2 (Homo sapiens) (UniProt Q16236)
The test is described as follows: LTEA_HepaRG_NFE2L2: Life Technologies and Expression Analysis (LTEA) Assay for Nuclear factor erythroid 2-related factor 2 (NFE2L2) Transcription Factor using HepaRG (AID 2283527).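 For outcome: TaqMan qRT-PCR transcript level normalised to ACTB GAPDH and POLR2A housekeeping genes.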 The conditions noted are these: mRNA level, 48 h; actives raise or lower the signal. The essentials: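 HepaRG, 48 h dosing, 8-pt half-log series from 100 uM in 0.5% DMSO, duplicates. Read-out: NFE2L2 mRNA by qRT-PCR (ACTB/GAPDH/POLR2A normalization). Bidirectional curve fit vs DMSO baseline.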

Read-out in test [6]: succinate dehydrogenase complex iron sulfur subunit B (SDHB), SDHB (gene 6390)
The test is described as follows: LTEA_HepaRG_SDHB: Life Technologies and Expression Analysis (LTEA) Assay for succinate dehydrogenase complex iron sulfur subunit B (SDHB) using HepaRG (AID 2283528). To be noted: mRNA level, 48 h; actives raise or lower the signal. The essentials: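 Readout is SDHB transcript level by qRT-PCR, normalised to three housekeeping genes and fitted bidirectionally against 0.5% DMSO vehicle. Human HepaRG cells were treated for 48 h at up to 100 uM.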

Read-out in test [7]: Signal transducer and activator of transcription 3 (Homo sapiens) (UniProt P40763)
Description: LTEA_HepaRG_STAT3: Life Technologies and Expression Analysis (LTEA) Assay for Signal transducer and activator of transcription (STAT3) using HepaRG (AID 2283529). To be noted: mRNA level, 48 h; actives raise or lower the signal. The essentials: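 HepaRG, 48 h exposure, 8-pt half-log series (top 100 uM), 0.5% DMSO vehicle, duplicates. Readout: STAT3 transcript by Fluidigm qRT-PCR, housekeeping-normalized; bidirectional fit vs DMSO baseline.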

Read-out in test [8]: solute carrier (SLCO1B1), SLCO1B1 (gene 10599)
The test is described as follows: LTEA_HepaRG_SLCO1B1: Life Technologies and Expression Analysis (LTEA) Assay for solute carrier (SLCO1B1) using HepaRG (AID 2283530). To be noted: mRNA level, 48 h; actives raise or lower the signal. The essentials:
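Differentiated human HepaRG cells, plated 48 h, switched to serum-free induction medium and exposed in duplicate for 48 h to 8 half-log concentrations (top 100 uM) in 0.5% DMSO. SLCO1B1 mRNA by TaqMan qRT-PCR, normalized to ACTB/GAPDH/POLR2A.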

Read-out in test [9]: Transforming Growth Factor (TGFA), TGFA (gene 7039)
Description: LTEA_HepaRG_TGFA: Life Technologies and Expression Analysis (LTEA) Assay for Transforming Growth Factor (TGFA) using HepaRG (AID 2283532). The conditions noted are these: mRNA level, 48 h; actives raise or lower the signal. The essentials:
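qRT-PCR read-out of TGFA transcript, normalized to three housekeeping genes, fitted bidirectionally against 0.5% DMSO baseline. Human HepaRG cultures received chemicals for 48 h at eight half-log concentrations, top 100 uM.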

Read-out in test [10]: Transforming Growth Factor (TGFB1), TGFB1 (gene 7040)
The test is described as follows: LTEA_HepaRG_TGFB1: Life Technologies and Expression Analysis (LTEA) Assay for Transforming Growth Factor (TGFB1) Transporter using HepaRG (AID 2283533). To be noted: mRNA level, 48 h; actives raise or lower the signal. The essentials: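 Differentiated human HepaRG cells in serum-free induction medium were exposed in duplicate for 48 h to eight concentrations (top 100 uM, half-log steps, 0.5% DMSO). TGFB1 mRNA was quantified by qRT-PCR, normalized to ACTB, GAPDH, POLR2A, and fitted bidirectionally against DMSO.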

Read-out in a further test: TIMP1, TIMP1 (gene 7076)
Description: LTEA_HepaRG_TIMP1: Life Technologies and Expression Analysis (LTEA) Assay for TIMP1 using HepaRG (AID 2283534). The conditions noted are these: mRNA level, 48 h; actives raise or lower the signal. The essentials:
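Differentiated human HepaRG cells in serum-free induction medium were exposed 48 h to chemicals (8 half-log concentrations, top 100 uM, 0.5% DMSO). TIMP1 mRNA was quantified by TaqMan qRT-PCR, normalized to ACTB/GAPDH/POLR2A; bidirectional fit versus DMSO.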

Read-out in test [11]: Thyroid Hormone Responsive (THRSP), THRSP (gene 7069)
The test is described as follows: LTEA_HepaRG_THRSP: Life Technologies and Expression Analysis (LTEA) Assay for Thyroid Hormone Responsive (THRSP) using HepaRG (AID 2283536). To be noted: mRNA level, 48 h; actives raise or lower the signal. The essentials: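 qRT-PCR read-out (Fluidigm TaqMan), housekeeping-normalized (ACTB/GAPDH/POLR2A). HepaRG, 48 h chemical exposure, 8-pt half-log series from 100 uM in 0.5% DMSO, duplicates. Bidirectional curve fit vs 0.5% DMSO baseline.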

Read-out in test [12]: UDP glucuronosyltransferase (UGT1A1), UGT1A1 (gene 54658)
Description: LTEA_HepaRG_UGT1A1: Life Technologies and Expression Analysis (LTEA) Assay for UDP glucuronosyltransferase (UGT1A1) using HepaRG (AID 2283538). The conditions noted are these: mRNA level, 48 h; actives raise or lower the signal. The essentials:
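Cells are plated, cultured 48 h, switched to serum-free induction medium, then dosed 48 h at eight concentrations (max 100 uM, 0.5% DMSO). RNA is isolated and UGT1A1 expression measured by qRT-PCR; changes versus DMSO are fitted in both directions.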

A short description of test [13]: LTEA_HepaRG_LDH_cytotoxicity: Cytotoxicity Assessment in the Life Technologies and Expression Analysis (LTEA) Assay (AID 2283563; active = hit-call score of the fitted dose curve at least 0.9, where 1 is the maximum;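 for AC50: LDH activity released into spent culture medium as a marker of cell death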). The essentials: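 Differentiated human HepaRG cells, plated 48 h beforehand, were switched to serum-free induction medium and exposed for 48 h to eight half-log concentrations (top 100 uM) in 0.5% DMSO. LDH was measured in spent medium; activity was fitted relative to DMSO vehicle.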

Read-out in test [14]: Cellular tumor antigen p53 (Homo sapiens) (UniProt P04637)
The test is described as follows: LTEA_HepaRG_TP53: Life Technologies and Expression Analysis (LTEA) Assay for Tumor Protein P53 (TP53) using HepaRG (AID 2283537). The conditions noted are these: mRNA level, 48 h; actives raise or lower the signal. The essentials:
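Read-out is TP53 transcript level by microfluidic qRT-PCR, normalised to three housekeeping genes and fitted bidirectionally against DMSO. Human HepaRG cells received compounds for 48 h, highest concentration 100 uM.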

Read-out in test [15]: X-box binding protein 1 (XBP1), XBP1 (gene 7494)
The test is described as follows: LTEA_HepaRG_XBP1: Life Technologies and Expression Analysis (LTEA) Assay for X-box binding protein 1 (XBP1) using HepaRG (AID 2283540). To be noted: mRNA level, 48 h; actives raise or lower the signal. The essentials:
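Differentiated human HepaRG cells in serum-free induction medium were exposed in duplicate for 48 h to eight half-log concentrations up to 100 uM in 0.5% DMSO. XBP1 mRNA was quantified by qRT-PCR, normalised to ACTB, GAPDH and POLR2A, with bidirectional fitting against DMSO.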

Sequence of Nuclear factor erythroid 2-related factor 2 (Homo sapiens) (Q16236 whole entry, looked up): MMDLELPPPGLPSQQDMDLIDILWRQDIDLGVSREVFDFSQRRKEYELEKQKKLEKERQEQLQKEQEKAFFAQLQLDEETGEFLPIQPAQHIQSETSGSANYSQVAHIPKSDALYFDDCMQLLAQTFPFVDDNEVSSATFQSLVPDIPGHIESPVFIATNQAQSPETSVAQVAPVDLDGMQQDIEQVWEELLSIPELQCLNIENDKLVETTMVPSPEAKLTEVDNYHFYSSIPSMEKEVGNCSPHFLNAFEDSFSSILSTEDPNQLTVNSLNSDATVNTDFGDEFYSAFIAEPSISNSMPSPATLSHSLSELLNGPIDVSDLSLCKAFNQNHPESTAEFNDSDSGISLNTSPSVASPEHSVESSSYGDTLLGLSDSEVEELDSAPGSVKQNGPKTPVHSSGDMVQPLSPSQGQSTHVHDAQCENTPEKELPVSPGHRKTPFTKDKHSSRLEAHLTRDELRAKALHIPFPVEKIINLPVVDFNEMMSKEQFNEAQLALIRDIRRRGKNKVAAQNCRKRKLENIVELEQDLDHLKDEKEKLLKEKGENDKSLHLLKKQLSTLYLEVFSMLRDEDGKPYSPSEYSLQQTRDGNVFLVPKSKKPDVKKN
Sequence of Signal transducer and activator of transcription 3 (Homo sapiens) (P40763 whole entry, looked up): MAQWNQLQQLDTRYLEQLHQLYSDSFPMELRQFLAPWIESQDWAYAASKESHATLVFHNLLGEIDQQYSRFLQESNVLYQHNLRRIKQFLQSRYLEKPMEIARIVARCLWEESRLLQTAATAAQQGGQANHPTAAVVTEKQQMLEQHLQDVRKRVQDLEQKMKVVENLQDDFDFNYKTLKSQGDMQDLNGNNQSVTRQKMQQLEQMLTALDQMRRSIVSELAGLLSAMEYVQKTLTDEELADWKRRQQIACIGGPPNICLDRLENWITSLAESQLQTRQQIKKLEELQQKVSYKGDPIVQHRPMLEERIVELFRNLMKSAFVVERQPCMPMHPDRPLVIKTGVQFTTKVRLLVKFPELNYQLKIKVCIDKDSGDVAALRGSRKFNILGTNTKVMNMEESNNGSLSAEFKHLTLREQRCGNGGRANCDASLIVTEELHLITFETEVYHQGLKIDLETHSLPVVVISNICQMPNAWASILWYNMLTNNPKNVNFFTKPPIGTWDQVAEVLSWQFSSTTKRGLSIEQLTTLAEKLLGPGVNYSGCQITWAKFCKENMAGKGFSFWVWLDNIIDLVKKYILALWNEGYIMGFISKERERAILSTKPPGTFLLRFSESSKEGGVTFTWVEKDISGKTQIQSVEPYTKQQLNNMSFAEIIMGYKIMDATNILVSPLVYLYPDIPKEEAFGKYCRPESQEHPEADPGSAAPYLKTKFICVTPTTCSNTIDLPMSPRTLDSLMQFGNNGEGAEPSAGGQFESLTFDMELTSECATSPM
Sequence of Cellular tumor antigen p53 (Homo sapiens) (P04637 whole entry, looked up): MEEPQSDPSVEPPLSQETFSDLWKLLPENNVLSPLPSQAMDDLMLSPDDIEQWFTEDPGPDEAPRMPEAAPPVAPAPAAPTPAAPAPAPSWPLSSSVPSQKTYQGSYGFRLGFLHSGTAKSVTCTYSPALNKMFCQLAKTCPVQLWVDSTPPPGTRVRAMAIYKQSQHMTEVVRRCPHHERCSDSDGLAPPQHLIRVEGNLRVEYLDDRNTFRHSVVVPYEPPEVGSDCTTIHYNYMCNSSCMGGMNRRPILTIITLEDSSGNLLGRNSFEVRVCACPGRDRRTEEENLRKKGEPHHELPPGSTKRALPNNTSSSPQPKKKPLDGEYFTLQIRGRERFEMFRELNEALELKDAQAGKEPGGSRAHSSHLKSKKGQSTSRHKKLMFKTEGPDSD

On to `CNC(=O)/C=C(\C)OP(=O)(OC)OC`, for which the molecule was called inactive in [1], in test [2], in test [4], in test [5], in [6] and in test [7]. Besides, the outcome in test [8] was “inactive”; in test [9] it was “inactive”; in test [10], “inactive”; with TIMP1, TIMP1 (gene 7076), “inactive”; in [11], “inactive”; in [12] it was “inactive”. Moreover, the call in test [13] was inactive. For the same molecule, the AC50 in test [3] was 37.1 µM (active).
For the molecule `O=C1c2ccccc2C(=O)N1SC(Cl)(Cl)Cl`, the molecule was classed as inactive in [1], in test [2], in [3], in [4], in test [5] and in [6]. In addition, the outcome is “inactive” in [7]; “inactive” in test [8]; “inactive” in test [9]; “inactive” in [10]; “inactive” with TIMP1, TIMP1 (gene 7076); “inactive” in test [11]. The molecule was called inactive in test [14], in test [12] and in [13].
On to `CCOC1Oc2ccc(OS(C)(=O)=O)cc2C1(C)C` (configuration not stated), for which the outcome was “inactive” in test [1]; “inactive” in test [4]; “inactive” in [5]; “inactive” in test [10]; “inactive” in the test with TIMP1, TIMP1 (gene 7076). Further, the AC50 was 71.9 µM (active) in test [2]; 85.7 µM (active) in [3]; 9.92 µM (active) in [6]; 21.4 µM (active) in test [7]; 73.6 µM (active) in test [8]; 90.8 µM (active) in test [9]. Also, the AC50 is 89.3 µM (active) in test [11], 11.8 µM (active) in [12] and 83.8 µM (active) in test [13].
Consider `CCC(C)Nc1c([N+](=O)[O-])cc(C(C)(C)C)cc1[N+](=O)[O-]` (configuration not stated), for which the outcome in [1], in [2], in test [3], in test [4], in [5] and in test [6] was inactive. For the same molecule, the outcome in test [7] was “inactive”; in [8], “inactive”; in test [9], “inactive”; in [10] it was “inactive”; with TIMP1, TIMP1 (gene 7076) it was “inactive”; in [11], “inactive”. Besides, the molecule was called inactive in test [13]. The AC50 was 13.1 µM (active) in test [12] and 73.8 µM (active) in [15].
On to `O=[N+]([O-])c1c(Cl)c(Cl)c(Cl)c(Cl)c1Cl`, for which the molecule was classed as inactive in test [1], in test [2], in [3], in test [4], in test [5] and in test [6]. Also, the outcome in test [7] was “inactive”; in test [8], “inactive”; in test [9] it was “inactive”; in test [10] it was “inactive”; in the test with TIMP1, TIMP1 (gene 7076), “inactive”; in test [11], “inactive”. Also, the molecule was classed as inactive in test [14] and in test [13]. Further, the AC50 in test [12] was 17.2 µM (active).
For the molecule `CC[C@H](C)[C@H]1O[C@]2(C=C[C@@H]1C)C[C@@H]1C[C@@H](C/C=C(\C)[C@@H](O[C@H]3C[C@H](OC)[C@@H](O[C@H]4C[C@H](OC)[C@@H](O)[C@H](C)O4)[C@H](C)O3)[C@@H](C)/C=C/C=C3\CO[C@@H]4[C@H](O)C(C)=C[C@@H](C(=O)O1)[C@]34O)O2` (tested in a mixture with another compound), the AC50 is 47.7 µM (active) in test [1]; 9.94 µM (active) in test [2]; 16.3 µM (active) in [3]; 49.7 µM (active) in test [4]; 14 µM (active) in test [5]; 59.5 µM (active) in test [6]. Also, the AC50 was 46 µM (active) in [7]; 15.2 µM (active) in [8]; 13.9 µM (active) in test [9]; 55.3 µM (active) in [10]; 11.7 µM (active) in the test with TIMP1, TIMP1 (gene 7076); 6.99 µM (active) in [14]. Also, in test [13], the concentration at half-maximal activity (AC50) is 22.1 µM (active). Besides, the call in [11] was inactive.
